Assay outcomes: PubChem BioAssay, several laboratories
Anthrax LF prot: Bacillus anthracis LF protease inhibitors, primary screen, biochemical, multiplex microsphere, MLPCN library | AID 588501, 2011 | multiplex microsphere protease cleavage assay | inhibition, % at 10 µM | 0.12% of 360,000 active; also: plate controls were buffer without enzyme for full effect and enzyme alone for no effect
BoNT F protease: BoNT/F light chain protease inhibitors, primary screen, biochemical, flow cytometry, MLPCN library. Botulinum neurotoxin type F light chain protease (Clostridium botulinum). Multiplex microsphere protease cleavage assay. inhibition, % at 10 µM. 0.22% of 360,000 active. AID 588497, 2011; in the data active = inhibition above about 35%, passing the limit was not always enough; inconclusive = no clear call, values can overlap the other calls; also: plate controls were buffer without enzyme for full effect and enzyme alone for no effect
MazF activator: activators of E. coli MazEF toxin-antitoxin RNase, primary screen, biochemical, fluorescence, uHTS | Endoribonuclease toxin MazF (Escherichia coli (strain K12)), P0AE70 | FAM/BHQ RNA-DNA oligo cleavage fluorescence, 5 h | 0.32% of 350,000 active | activation, % at 20 µM; in the data active = activation above about 50%
Target sequence (P0AE70 whole entry, looked up): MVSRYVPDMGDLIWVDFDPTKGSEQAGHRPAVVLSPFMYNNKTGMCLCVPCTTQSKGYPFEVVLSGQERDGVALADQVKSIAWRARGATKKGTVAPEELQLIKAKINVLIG
Bead autofluor: compound fluorescence in toxin protease inhibitor counterscreen | fluorescence intensity (concentration not given with the values) | 3.1% of 360,000 active | AID 624483 | compound autofluorescence counterscreen, microsphere flow cytometry; stronger effect = higher value; in the data active = fluorescence intensity above about 16000; inconclusive = no clear call, values can overlap the other calls
BoNT A protease: BoNT/A light chain protease inhibitors, primary screen, biochemical, flow cytometry, MLPCN library; inhibition, % at 10 µM; AID 588499, 2011; multiplex microsphere protease substrate cleavage; 0.17% of 360,000 active; Botulinum neurotoxin type A light chain protease (Clostridium botulinum A str. ATCC 3502); also: plate controls were buffer without enzyme for full effect and enzyme alone for no effect
Active calls of the source: *; u = inconclusive; x = no result shown. Sampled rows, rich in hits. Any-hit rate of the full collection: about 3.7%. Rule as the data show it, unless noted: active = inhibition above about 30%; inconclusive = no clear call, values can overlap the other calls; inactive = below that.

SMILES	Anthrax LF prot	BoNT F protease	MazF activator	Bead autofluor	BoNT A protease
O=C1C2CC=CCC2C(=O)N1c1cccc(OS(=O)(=O)c2ccc3ccccc3c2)c1 (centres undefined)	-9	-3	-8	20101*	u
COc1ccc(CCN2CC(C(=O)N(C)CC(=O)Nc3cccc(F)c3)CC2=O)cc1OC (centres undefined)	3	-8	-1	5883	0
Cc1cn2c(N)c(C=C3C=C(Cl)C(=O)C(Cl)=C3)c(=O)nc2s1	32*	141*	37	26112*	23
CC(=O)c1c(C)[nH]c(C(=O)N2CCN(c3ccc(F)cc3)CC2)c1C	-3	-5	-3	23763*	-4
CC1(C)Cc2ccccc2-c2nnc(-c3ccccn3)n21	-5	-2	1	20079*	0
O=C(NCCc1ccc(Cl)cc1)c1cc(S(=O)(=O)N2CCCCC2)c[nH]1	1	-8	7	5500	0
O=C(CCn1c(=O)[nH]c2ccsc2c1=O)N1CC(=O)N(CCc2ccccc2)C(=O)C1	0	-6	0	23732*	u
Cc1ccc(-c2nn(C)c(=O)c3ccccc23)cc1S(=O)(=O)N1CCOCC1	-7	-13	-3	25828*	-11
CCn1cc(C(=O)OCC(=O)Nc2c(C)n(C)n(-c3ccccc3)c2=O)c(=O)c2ccc(C)nc21	-1	2	3	23317*	0
CN1CCC(CC(C(=O)N2CCCC2)(c2ccccc2)c2ccccc2)C1 (centres undefined)	7	-7	9	3717	1
COc1ccc(CCNC(=O)c2cnn(-c3ccc(C)c(C)c3)c2NC(=O)c2ccco2)cc1OC	-1	6	-4	22833*	u
Cc1cccc(NC(=O)CN(C)S(=O)(=O)c2ccc(Br)cc2)n1	-4	-4	-3	17225*	u
Cc1ccc(S(=O)(=O)NCCC(=O)NCc2ccccc2)cc1	-7	4	0	21858*	4
O=C(O)c1cccnc1SC1CC(=O)N(CCc2ccccc2)C1=O (centres undefined)	0	-3	17	24601*	-2
Cc1nn(CC(=O)Nc2ccc3c(c2)nc(CCN2CCCCC2)n3C)c(=O)c2ccccc12	-1	-1	-3	20530*	-1
Cc1nn(C)c(Cl)c1NC(=O)OCc1ccc(F)cc1	14	4	3	8567	2
COc1cccc(N2CCN(c3c4c(nc5ncnn35)CCC4)CC2)c1	0	3	-3	22408*	4
CCOC(=O)c1nn(-c2ccccc2)c(=O)cc1SC(C)C	-1	2	3	11481	0
Cc1ccc(NC(=O)c2c(C(F)(F)F)nn(C)c2Cl)cc1C	3	3	0	19260*	u
Cc1ccsc1C(=O)OCC(=O)NCc1ccc(Cl)cc1	4	-2	-4	2876	0
COc1cccc(NC(=O)COC(=O)c2c(C)nn(-c3ccccc3)c2C)c1	-3	-5	3	6724	0
CCn1c(COc2ccc3c(c2)CCCC3)nnc1SCC(=O)Nc1nccs1	-2	1	-3	20125*	0
O=S(=O)(c1cccc(-c2nnc(-c3ccc(Br)cc3)o2)c1)N1CCCCCC1	-2	6	5	20866*	3
COc1ccc(C2OC(=O)CC2C(=O)NC2CCCC(C)C2C)cc1OC (centres undefined)	6	6	1	9223	0
CCN(C(=O)C(C)Sc1ccc(S(=O)(=O)N2CCOCC2)cn1)c1ccccc1 (centres undefined)	0	-14	3	3675	-2
SMILES	Anthrax LF prot	BoNT F protease	MazF activator	Bead autofluor	BoNT A protease
Cc1cc(C)n(-c2nc3ccccc3n3cnnc23)n1	-4	0	4	4280	1
O=C(Nc1cccc(Br)c1)c1ccn[nH]1	-4	-5	1	21776*	-3
CC(=O)Nc1cc(-c2ccccc2)cn2c(-c3ccc(F)cc3)cnc12	-9	1	x	3794	0
Cc1onc(-c2ccccc2)c1-c1nnc(-c2ccccc2C(F)(F)F)o1	5	-11	3	6155	0
O=C(Cc1ccc(-n2c(=S)[nH]c3ccccc3c2=O)cc1)N1CCN(c2ccccc2)CC1	-6	-2	13	22575*	-1
Cc1ccc(CNC(=O)c2ccc(S(=O)(=O)N3CCCC3)cc2)cc1	1	-1	3	3850	0
COC(=O)c1ccc(OCC(=O)c2ccc(O)cc2O)cc1	-1	-5	-2	24431*	-3
Cn1c(C(=O)NCc2cccnc2)cc2sc(Cl)cc21	2	3	1	20564*	1
COc1ccc(OC)c(NC(=O)Cc2coc3cc(C)cc(C)c23)c1	-4	-1	1	22476*	u
O=C(NN1C(=O)/C(=C/c2cccnc2)SC1=S)C(c1ccccc1)c1ccccc1	-2	-2	-16	21106*	-1
Cc1ccnc(-n2c(C)cc(C=C3C(=O)N(C)C(=S)N(C)C3=O)c2C)c1	26	11	42	3236	32*
CC1CCCC(C)N1C(=O)COc1ccc([N+](=O)[O-])cc1Cl (centres undefined)	3	3	5	4506	0
Clc1ccccc1Nc1c2c(nc3ncnn13)CCC2	-13	5	7	21040*	5
O=C1/C(=C/c2ccc([N+](=O)[O-])cc2)C=C(c2ccccc2)N1c1ccccc1	-5	1	30	10543	1
CCOc1ccc(C(CC(=O)O)NC(=O)c2ccco2)cc1 (centres undefined)	-7	3	0	19729*	u
CCCCC(=O)Nc1ccc(C(=O)NCC(=O)OC)cc1	0	2	6	22542*	-1
C=CCOc1cccn2c(N(C)C(=O)c3ccc(OC)cc3)c(CC)nc12	-4	-2	x	4013	0
CCC(=O)Nc1cc(-c2nn(C)c(=O)c3ccccc23)ccc1OC	0	3	1	21426*	3
COC(=O)c1cc2sccc2n1Cc1ccc(C)cc1	0	-3	-4	24673*	-2
Clc1ccccc1-c1nn2c(-c3ccccn3)nnc2s1	-2	0	1	22234*	0
COc1ccc(-c2oc(NC(=O)CSc3ncn[nH]3)c(C#N)c2-c2ccc(OC)cc2)cc1	-8	-4	-7	22915*	-2
CCCCn1c(Nc2ccccc2)nc2ccccc21	-2	-4	-6	16689*	-1
CC1CN(C2CCN(S(=O)(=O)c3ccc(F)cc3)CC2)CC(C)O1 (centres undefined)	0	-10	4	18932*	-6
CN(C)c1nc2n(c(=O)n1)CCS2	-3	-6	3	3435	0
